Data published in PubChem BioAssay AID924 (National Center for Advancing Translational Sciences (NCATS), 2007).
Several values for one entry are separate records, joined by “and”; a condition that tells them apart may be missing. Equal entries are not always repeated. Among all 130,000 compounds or so, about 1,200 (0.92%) were called active. Where a call stands in place of a potency, no number is given. Inconclusive results (about 3%) are left out. The sample holds actives, similar compounds and a random draw of the others, so the mix is not that of the screen. Calls follow the shape of the dose curve; as a rule, active = well fitted cell-killing curve with a large enough effect; inconclusive = small, poorly fitted or top-dose-only effect; inactive = no such curve, though single readings can be large or run the other way.

test: qHTS Screen for Compounds that Selectively Target Cancer Cells with p53 Mutations: Cytotoxicity of p53ts Cells at the Permissive Temperature; conditions: H1299-p53A138V at 32C, ATP luminescence viability, 24 h; series mostly up to 46.1 µM; also: nearly all actives have a fitted effect of over 55% in size
From the text: NIH Chemical Genomics Center [NCGC] NIH Molecular Libraries Screening Centers Network [MLSCN] MLSCN Grant: 1 X01 MH079844-01 Assay Submitter (PI): Dr. SUN, YI, University of Michigan NCGC Assay Overview: Synthetic Lethal Screen for Compounds to Kill Cancer Cells with p53 Mutation. Tumor suppressor gene p53 serves as a major cellular barrier against tumorigenesis. […] The goal of this screening is to identify small molecule probes that selectively kill cancer cells with mutations in p53. This screening was carried out using two lines of H1299 lung cancer cells. The H1299-p53 A138V line express a temperature sensitive p53 mutant (p53ts) in which the mutant p53 protein (A138V) is in the mutant confirmation when grown at 39C (the nonpermissive temperature) and in the wild type conformation when grown at 32C (the permissive temperature). A H1299-neo line (p53 null) grown at both 39C and 32C were used as counter-screens to filter out false positive associated with temperature shifting. The small molecular compounds that selectively target mutant p53-containing cancer cells were selected as candidate probes for further study. A cytotoxicity assay based on the measurement of ATP contents in cells was used in this screen. Concentration-responses of all the compounds in the library collection were determined in qHTS using the cell lines and temperature conditions as above.
NCGC Assay Protocol Summary: Both the H1299-p53A138V and H1299-neo cell lines were provided by Dr.Yi Sun, a PI at the University Michigan. The cells were maintained and cultured at 37C. The resuspended frozen cells were used to plate the cells in the 1536-well assay plates at a density of 600 cells per well in 5 ul medium. The assay plates with the cells were incubated at 37C for 16 to 30 hours before the experiments. The library compounds in DMSO solution were added to the cells in assay plates and incubated 24 hours at 39C (for mutant p53 conformation) or 32C (for normal p53 conformation as control). An ATP_lite assay kit (PerkinElmer) was used to determine the cell viability. Tomaxifen (100uM) was used as the positive control for cell killing. Data were normalized to the controls for basal activity (DMSO only) and 100% killing (100uM tamoxifen). AC50 values were determined from concentration-response data modeled with the standard Hill equation. P53 assay protocol: 1. Reagent; 5 uL H1299-p53A138V or H1299-neo cell cells/well 2. Time; overnight; 37C incubation 3. Compounds; 23 nL; 5.9 nM to 46 uM 4. Controls; 23 nL; Tamoxifen 100 uM 5. Time; 24 hr; 37C incubation 6. Reagent; 3 uL; ATP_Lite reagent 7. Time; 20 min; Room Temperature 8. Detection; Luminescence; Viewlux plate reader Keywords: p53, synthetic lethal, cancer, cell viability, cytotoxicity, H1299 cell line, luminescence, MLSMR, MLSCN, NIH Roadmap, qHTS, NCGC
Potency is read from the fitted curve at half-maximal effect.

Compound	Potency	activity change, negative = cytotoxicity
Cc1ccc(NC(=O)c2cccc(N(C)C)c2)cc1NC(=O)c1ccc(O)cc1	12.6 µM (active)	–
CCc1ccc(NC(=O)c2cc(S(=O)(=O)N3CCCC(C)C3)cn2C)cc1 (configuration not stated)	inactive	–
Cc1nc2ccccc2n1C(=O)N1CCOCC1	inactive	–
O=C(Nc1nnc(S(=O)(=O)N2CCCCCC2)s1)c1cccc(Br)c1	inactive	–
COc1ccc(C(=O)Nc2nncs2)c(OC)c1	inactive	–
CCN(C(=O)Cn1c(=O)nc(-c2ccccc2)c2cc(Cl)ccc21)c1cccc(C)c1	inactive	–
Cc1c(CNC(C)c2ccccc2)c(C(=O)O)c(C)n1Cc1c(F)cccc1Cl (configuration not stated)	inactive	–
CCOc1ccc(N(Cc2ccccc2)C(=O)c2nc(S(C)(=O)=O)ncc2Cl)cc1	12.6 µM (active)	–
O=C(O)c1ccc(NC(=O)c2cccs2)cc1	inactive	–
CC1CCc2noc(NC(=O)c3ccc([N+](=O)[O-])cc3)c2C1 (configuration not stated)	inactive	–
CCOc1ccc(C(=O)/C=C/c2cn(CC(O)CN3CCCCCC3)c3ccccc23)cc1 (configuration not stated)	inactive	–
Cn1c(-c2ccco2)nc2cc3ccccc3cc21	1.26 µM (active)	–
COc1ccc(OC)c(-c2noc(N3CCN(c4cc(Cl)ccc4C)CC3)n2)c1	inactive	–
COC(=O)c1ccccc1NC(=O)Cn1c(=O)cc(C)c2c(C)nn(-c3cccc(Cl)c3C)c21	inactive	–
CC(C)(C)c1ccc(C(=O)NCC(c2ccc(Cl)cc2)N2CCOCC2)cc1 (configuration not stated)	inactive	–
COC(=O)c1sc(NC(=O)c2csc3c2CCCC3)nc1C	inactive	–
COc1ccc(-n2c(=O)c3c(c4cc(OC)ccc4n3C)n(Cc3cccc(C)c3)c2=O)cc1	inactive	–
Cc1ccc(Cl)cc1NC(=O)Cc1ccc(-n2c(C)nc3cccnc32)cc1	inactive	–
CCOc1cc(C(=O)Nc2ncccn2)cc(OCC)c1OCC	inactive	–
c1ccc2[nH]c(NCCN3CCOCC3)nc2c1	inactive	–
COc1ccc(-c2noc(CSc3nnc(-c4ccccc4)n3-c3ccc(F)cc3)n2)c(OC)c1	inactive	–
Cn1c(=O)c(C(=O)O)nn(-c2ccccc2)c1=O	inactive	–
COc1ccc(C2CC(=O)N(Cc3ccccc3C)c3c2c(C)nn3-c2nc(C)cc(C)n2)c(OC)c1 (configuration not stated)	inactive	–
CCOC(=O)c1cc2c(=O)n3ccccc3nc2n(CC2CCCO2)c1=NC(=O)c1ccccc1Br (configuration not stated)	inactive	–
COc1ccc(/C=C/NC(=O)Cc2ccc(OC)c(OC)c2)cc1	–	-5.23% [at 9.22 µM] (inactive) and 5.05% [at 9.22 µM] (inactive)
COc1ccc(C(=O)Nc2onc3c2CCCC3)cc1	10 µM (active)	–

Compound	Potency	activity change, negative = cytotoxicity
CCOc1ccc(C(=O)Nc2ccc3nc4c(c(Nc5ccccc5OC)c3c2)CCCC4)cc1	inactive	–
CC(C)c1ccc(NC(=O)CN(C)S(=O)(=O)c2ccc3c(c2)c(=O)n(C)c(=O)n3C)cc1	inactive	–
CCOc1ccc(C(=O)Nc2ccncc2)cc1	inactive	–
CCc1ccc2oc(-c3ccc(NC(=O)c4cc5ccccc5o4)cc3)nc2c1	inactive	–
Cc1nc(-c2ccc(NC(=O)c3cccs3)cc2)cs1	1.26 µM (active)	–
CC(=O)Nc1cccc(NC(=O)CSc2cn(CC(=O)N3CCCC3)c3ccccc23)c1	inactive	–
O=C(CSc1nnc(CNC(=O)c2ccccc2)n1-c1ccc(F)cc1)Nc1ccccc1F	inactive	–
Cc1ccc(C(=O)Nc2ccc3[nH]c(=O)c(=O)[nH]c3c2)cc1	inactive	–
COc1cccc(N2CC(NC(=O)/C=C\c3ccccc3)CC2=O)c1 (configuration not stated)	inactive	–
COc1ccc(N2C(=O)CSC23C(=O)N(Cc2cccc(F)c2)c2ccccc23)cc1Cl (configuration not stated)	inactive	–
COc1c2c(cc3occ(-c4ccc5c(c4)OCO5)c(=O)c13)OC(C)(C)C=C2	10 µM (active)	–
CCn1c(=O)c2cc(C(=O)NCCc3ccc(Cl)cc3)sc2c2ccccc21	inactive	–
CCc1ccc2oc(-c3ccc(C)c(NC(=O)/C=C/c4ccco4)c3)nc2c1	inactive	–
Cc1ccc(NC(=O)CSc2nc3c([nH]c4ccccc43)c(=O)n2-c2ccccc2)c(C)c1	inactive	–
Cc1cc(C)c2c(n1)nn1c(N3CCOCC3)cc(C)nc21	inactive	–
CC(C)S(=O)(=O)c1oc(-c2ccc(F)cc2)nc1S(=O)(=O)c1ccc(F)cc1	5.01 µM (active)	–
CCOc1ccc(C(=O)c2cn(Cc3ccccc3OC)c3ccc(F)cc3c2=O)cc1	inactive	–
COc1ccc(-c2nnc(SCC(=O)Nc3ccc(C(C)C)cc3)nc2-c2ccc(OC)c(OC)c2)cc1OC	inactive	–
Cc1ccccc1Nc1nn2c(=O)c3ccc(C(=O)NCCc4ccc(Cl)cc4)cc3nc2s1	15.8 µM (active)	–
O=C(Nc1ncccn1)c1cccs1	inactive	–
COc1cccc(NC(=O)CSC2=Nc3ccccc3C3=NC(CC(=O)NC4CCCCC4)C(=O)N23)c1 (configuration not stated)	inactive	–
CCC(=O)NC(=Nc1nc2ccccc2s1)NC(=O)CC	15.8 µM (active)	–
CC(C)c1ccc(NC(=O)C2CCN(c3nc(-c4ccc(C(C)C)cc4)no3)CC2)cc1	inactive	–
COc1ccc(CNC(=O)c2ccc3c(O)c(S(=O)(=O)c4ccccc4)c(=O)[nH]c3c2)cc1	inactive	–
CCOc1ccc(NC(=O)Nc2cc(C)on2)cc1	inactive	–
O=C(NCc1ccc2c(c1)CCN2C(=O)c1ccccc1)Nc1cc(F)ccc1F	inactive	–

Compound	Potency	activity change, negative = cytotoxicity
OCCCN1c2ccccc2Nc2nnc(-c3ccccc3)cc21	12.6 µM (active)	–
COc1ccc(-c2nc3sc(CCNS(=O)(=O)c4ccc(F)c(C)c4)c(C)n3n2)cc1	inactive	–
COc1ccc(CNC(=O)CC2Oc3ccc(C)cc3NC2=O)cc1 (configuration not stated)	inactive	–
CCOc1ccccc1C(=O)NCC(c1ccc(N(C)C)cc1)N1CCCC1 (configuration not stated)	inactive	–
COc1ccc(NC(=O)c2c(C)oc3c2CCCC3)cc1	inactive	–
Cc1ccccc1-n1c(C)cc(/C=C2\NC(=O)NC2=O)c1C	15.8 µM (active)	–
O=C(Cn1c(=O)sc2ccccc21)Nc1nc2c(s1)CCCC2	inactive	–
CCc1ccccc1NC(=O)c1cccs1	inactive	–
NC(=O)c1ccccc1NC(=O)c1ccccc1F	inactive	–
CCOCCCNC(=O)c1ccc2nc(CCc3ccccc3)oc2c1	inactive	–
Cc1ccc(F)cc1NC(=O)c1cccc(N(C)C)c1	inactive	–
CCOC(=O)c1nnn(CC(=O)NC(=O)Nc2ccccc2F)c1C(=O)OCC	inactive	–
COc1ccc(-c2onc(C)c2C)cc1S(=O)(=O)NCC1CCN(Cc2cccc(F)c2)CC1	inactive	–
O=C(NC1CCCCC1)c1ccc(Cn2c(SCc3ccccc3)nc3cccnc32)cc1	inactive	–
O=C(NCc1ccc(F)cc1)c1ccc(Cn2c(SCc3ccc(F)cc3)nc3cccnc32)cc1	inactive	–
NS(=O)(=O)c1ccc(CCNC(=O)CCCCCn2c(=O)[nH]c3ccccc3c2=O)cc1	inactive	–
Cc1nn2c3cc(N4CCOCC4)ccc3nc2c2ccccc12	2 µM (active)	–
CCOc1ccccc1NC(=O)CN1CCCN(Cc2cccc(Cl)c2)S1(=O)=O	inactive	–
Cn1c(=NC(=O)CSCC(=O)N2CCCCC2)sc2ccccc21	inactive	–
Cc1c(NC(=O)C(C)(C)C)cccc1-c1nc2ccccc2s1	12.6 µM (active)	–
Cn1c(=NC(=O)c2cnccn2)sc2ccccc21	15.8 µM (active)	–
c1ccc(-c2nc(NCc3ccco3)c3ccccc3n2)cc1	inactive	–
COc1cccc(CNC(=O)CSc2c3c(nc4cc(Cl)ccc24)CCCC3)c1	inactive	–
CCn1c(C)c(C)c2cc(C(=O)N3CCN(c4cccc(C)c4C)CC3)ccc21	inactive	–
COc1ccc2c(c1)CCc1c(C(=O)Nc3cc(C)ccc3O)noc1-2	inactive	–
O=C(CCc1ccccc1)Nc1cccc(-c2nnc(-c3ccco3)o2)c1	inactive	–

Compound	Potency	activity change, negative = cytotoxicity
CC1CCCN(c2nc3c(S(=O)(=O)c4ccc(C(C)C)cc4)nnn3c3ccsc23)C1 (configuration not stated)	inactive	–
O=C1N(Cc2ccccc2)c2ccc(Cl)cc2C1(O)c1c[nH]c2ccccc12 (configuration not stated)	inactive	–
Cc1ccc2oc(C(=O)Nc3ccc(S(=O)(=O)N4CCCCCC4)cc3)cc(=O)c2c1	inactive	–
CN(C)c1ccc(-c2nc(NCCN3CCOCC3)c3ccccc3n2)cc1	12.6 µM (active)	–
Cc1cc(=O)c2cc(C(=O)Nc3cccc(C)c3C)ccc2[nH]1	inactive	–
O=C(Cn1nnc(-c2ccccc2)n1)NCc1ccccc1	inactive	–
O=C(NCCc1ccc(Cl)cc1)c1ccc2nc(CCc3ccccc3)oc2c1	inactive	–
CCC(=O)Oc1cccc(C(=O)Nc2ccc(-c3nnc(-c4ccco4)o3)cc2)c1	inactive	–
c1ccc(-c2noc(-c3cccs3)n2)nc1	12.6 µM (active)	–
Cc1ccc2nc(COc3cccc(NC(=O)Nc4ccc(C)c(Cl)c4)c3)cc(=O)n2c1	inactive	–
COc1ccc(-c2cc(-c3nc(-c4cc(OC)c(OC)c(OC)c4)no3)[nH]n2)c(OC)c1	inactive	–
CCOC(=O)c1cc(-c2ccccc2)n(CCC(=O)Nc2ccccc2CC)c1C	inactive	–
CCN(CCCCOC(=O)c1ccc(OC)c(OC)c1)C(C)Cc1ccc(OC)cc1 (configuration not stated)	inactive	–
Cn1c(=NC(=O)CSCC(=O)N2CCOCC2)sc2ccccc21	inactive	–
CCc1ccccc1NC(=O)Cc1ccc(NC(=O)N2CCCCc3ccccc32)cc1	inactive	–
COc1cc(NC(=O)C2CCN(c3cnccn3)CC2)cc(OC)c1	inactive	–
CCCCOc1ccc(NC(=O)c2cc3c(n(-c4ccc(Cl)cc4)c2=O)CCCC3=O)cc1	inactive	–
Cc1ccc2cc3cc(C(=O)N4CCCCCC4)oc3nc2c1	10 µM (active)	–
COC(=O)c1nc2ccccc2s1	inactive	–
O=C(O)CSCc1nc2ccccc2s1	inactive	–
COC(=O)c1sc(NC(=O)c2ccc(OC)cc2OC)nc1C	0.398 µM (active)	–
C=CC(=O)c1ccc2ccccc2c1	12.6 µM (active)	–
CC(C)(C)c1csc(NC2=NS(=O)(=O)c3ccccc32)n1	12.6 µM (active)	–
Cc1ccccc1NC(=O)c1ccccc1	inactive	–
